# High-throughput results: PubChem, several laboratories
# V-ATPase pH: alters yeast V-ATPase proton transport. S. cerevisiae, pHLuorin cytosolic pH fluorescence. response, % at 10 µM. 0.37% of 350,000 active; in the data active = response mostly above about 7.3%, no sharp cut-off; inactive = mostly below about 5.4%; also: actives read high
# NALP3 yeast inh: blocks the NALP3 inflammasome reconstituted in yeast; Yeast reconstituted NLRP3/ASC/caspase-1, beta-gal luminescence, 24 h; inhibition, % at 10 µM; 0.39% of 330,000 active;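 active = inhibition of 50% or more; inactive = inhibition below 50%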;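 also: plate controls were induced DMSO wells for no effect and uninduced yeast grown without galactose for full effect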
# TIM10 inh: TIM10 yeast growth inhibition; S. cerevisiae TIM10 strain growth, BacTiter-Glo luminescence, 24 h; inhibition, % at 10 µM; 1.4% of 330,000 active; AID 463195;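 active = inhibition of 40% or more at the single tested concentration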;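 also: wild-type TIM10 isogenic control strain grown at permissive 25 °C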
# NALP1 inh: inhibitors of NALP1 inflammasome in yeast | S. cerevisiae NALP1/ASC/caspase-1 growth, X-gal OD620, 72 h | inhibition, % at 10 µM | AID 2071 | 0.61% of 280,000 active; in the data active = inhibition mostly above about 24%, no sharp cut-off; inactive = mostly below about 32%
# tim23-1 inh: growth inhibitors of tim23-1 mutant yeast; 1.3% of 330,000 active; inhibition, % at 20 µM; S. cerevisiae tim23-1 growth, BacTiter-Glo luminescence, 24 h;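 active = growth inhibition of the mutant yeast at or above 50%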;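 also: temperature-sensitive mutant grown at 25 °C; plate controls were DMSO-treated mutant yeast for no effect and medium wells lacking yeast for full effect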
# tim10-1 inh: inhibits growth of tim10-1 mutant yeast | S. cerevisiae tim10-1 ts strain growth, BacTiter-Glo, 24 h | inhibition, % at 20 µM | 2.2% of 330,000 active | AID 463190;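 active = inhibition of at least 40%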;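 also: mutant grown at 25 °C; 0% = DMSO wells with yeast and 100% = wells holding no yeast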
# tim10-1 confirm: tim10-1 yeast growth inhibition, confirmed; shares compounds with tim10-1 inh; S. cerevisiae tim10-1 ts strain growth, BacTiter-Glo, 24 h; inhibition, % at 20 µM; 56% of 7,400 active;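 active = inhibition of yeast growth at or above a set limit in either of two repeat tests at 20 µM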;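 also: tim10-1 mutant grown at permissive 25 °C to find synthetic lethal compounds; 0% = DMSO yeast wells and 100% = medium wells without yeast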
# TIM10 conf: confirmation of TIM10 yeast growth inhibitors | shares compounds with TIM10 inh | S. cerevisiae tim10 strain growth, BacTiter-Glo luminescence, 24 h | inhibition, % at 10 µM | 63% of 4,600 active | AID 463215;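 active = inhibition of yeast growth at or above a set limit in either of two replicates at 10 µM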;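 also: this counterscreen used the strain with wild-type TIM10; 0% = yeast with DMSO and 100% = medium wells lacking yeast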
# tim23-1 conf: tim23-1 yeast growth inhibition, confirmed. shares compounds with tim23-1 inh. S. cerevisiae tim23-1 growth, BacTiter-Glo luminescence, 24 h. inhibition, % at 20 µM. 83% of 4,400 active. AID 463218;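 active = inhibition above about 39% in either of two replicate wells at 20 µM, limit read from the data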;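 also: temperature-sensitive tim23-1 mutant grown at 25 °C; 0% = DMSO wells with yeast and 100% = medium wells without yeast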
# Numbers without * were called inactive; x = no result given. Most compounds without a hit are left out; they make up all but 4.2% or so of the library.
SMILES,V-ATPase pH,NALP3 yeast inh,TIM10 inh,NALP1 inh,tim23-1 inh,tim10-1 inh,tim10-1 confirm,tim23-1 conf,others
Cc1ccc(N=Cc2c(C)[nH]n(-c3nc4ccccc4[nH]3)c2=O)cc1,0.4,-3.4,43.8*,22.8,65.3*,62.4*,59.5*,67.7*,TIM10 conf=-11.4
O=C(c1ccc(-c2ccc([N+](=O)[O-])cc2)o1)N1CCCCCCC1,8.4,3.2,63.0*,x,76.4*,59.5*,55.0*,52.9*,TIM10 conf=69.2*
C/C(=N\NC(=S)NC1CCCCC1)c1cccc(Br)c1,1.8,10.1,14.8,11.2,20.0,21.6,x,x,
CCC(C(=O)O/N=C(\N)c1cccc(C)c1)c1ccccc1 (centres undefined),0.4,5.4,53.9*,-34.7,60.9*,62.6*,53.4*,55.3*,TIM10 conf=-30.3
CCOC(=O)/C=C/C(=O)OCC(=O)Nc1ccc(Cl)cc1Cl,0.1,-5.7,29.8,28.2*,53.5*,47.5*,45.7*,73.4*,
COc1ccc(C2=NN(C(=O)c3ccco3)C(c3ccco3)C2)cc1OC (centres undefined),3.3,16.6,15.1,14.1,24.6,-34.8,x,x,
O=C(c1ccco1)N1N=C(c2ccccc2)CC1c1ccc2nccnc2c1 (centres undefined),-0.6,-2.5,25.0,0.5,31.4,20.1,x,x,
COc1ccc(/C=C(\C#N)C(=O)Nc2cccc3ncccc23)cc1OC,1.6,1.3,35.5,x,48.2,35.2,x,x,
Nc1ccc2oc(-c3cc(Br)ccc3Cl)nc2c1,-3.5,16.4,41.3*,0.5,59.2*,54.2*,40.5*,55.5*,TIM10 conf=36.3*
COc1ccccc1-c1nc2s/c(=C\c3cccs3)c(=O)n2n1,-0.3,11.6,57.3*,-0.5,77.6*,63.9*,29.1,76.3*,TIM10 conf=-17.9
CCn1c(=O)n(CC)c2cc(N3CCCC3)c(NC(=O)c3cccc(Cl)c3)cc21,-1.4,11.7,29.4,5.2,21.3,-5.8,x,x,
Cc1cc(Nc2ccccc2)nc(-c2ccccc2O)n1,1.6,7.4,55.9*,11.9,65.3*,63.1*,55.2*,68.1*,TIM10 conf=65.8*
O=C(C1=C(O)/C(=C/c2ccc(O)cc2)CCC1)C(F)(F)F,-1.3,12.4,16.9,-3.6,51.8*,49.7*,16.4,58.8*,
O=C(CSc1ccc(F)cc1)N1CCOCC1,0.3,-10.5,8.4,7.1,-5.6,11.2,x,x,
CCn1c(CNc2cccc(Cl)c2)nnc1SCC(=O)OC1CCCCC1,3.3,-3.3,34.5,21.0,43.1,32.5,x,x,
CC1=NN(c2ccccc2)C(=O)/C1=C/c1ccc(-c2ccc(C)c(C(=O)O)c2)o1,2.8,12.6,34.5,x,65.7*,48.0*,35.0*,58.8*,
O=C(c1ccccc1)c1ccncc1,5.6,0.1,-3.1,4.7,8.3,0.5,x,x,
Cc1cccc(/C(N)=N/OC(=O)N2c3ccccc3Sc3ccccc32)c1,-2.1,45.8,83.3*,-11.3,59.8*,65.3*,52.3*,44.7*,TIM10 conf=-32.2
CC(C)C[C@H](NC(=O)OC(C)(C)C)C(=O)N[C@@H](CO)[C@H](O)[C@@H]1C[C@@H]1C(=O)NC1CC1,0.1,8.7,1.4,-3.1,16.0,4.5,x,x,
CC(c1nnc(SCC(=O)Nc2cccnc2Cl)n1Cc1ccccc1)N(C)C (centres undefined),-0.1,5.2,-5.1,9.3,4.9,21.3,x,x,
NC(=O)c1ccccc1O,5.5,4.8,-1.7,12.6,4.8,0.8,x,x,
COc1ccccc1CCC(=O)NCCCn1ccc2ccccc21,-2.7,32.7,-9.4,-10.2,22.4,29.8,x,x,
Cc1ccc(C)c(OCCC(=O)OCc2csc(CC(=O)Nc3ccccc3C)n2)c1,5.6,12.7,18.5,x,23.7,18.0,x,x,
Oc1ccc(Oc2ccc3c(C(F)(F)F)cc(C(F)(F)F)nc3n2)cc1,0.3,-11.5,42.8*,-3.7,55.9*,40.4*,25.1,49.0*,TIM10 conf=12.8
O=C1c2c(O)ccc(O)c2C(=O)c2c(NCCNCCO)ccc(NCCNCCO)c21,3.0,20.5,-186.4,x,-45.9,-30.6,x,x,
SMILES,V-ATPase pH,NALP3 yeast inh,TIM10 inh,NALP1 inh,tim23-1 inh,tim10-1 inh,tim10-1 confirm,tim23-1 conf,others
COc1ccc(/C=C\C(=O)c2c(O)ccc3c(C)cc(=O)oc23)cc1OC,2.1,36.6,46.6*,11.2,54.3*,53.3*,50.3*,52.2*,TIM10 conf=50.5*
COc1ccccc1-c1cc(C(F)(F)F)nc(S(=O)(=O)CCCC(=O)Nc2cc(C)on2)n1,1.1,8.7,9.7,-2.3,18.0,29.8,x,x,
CC(C)(C)n1nnnc1C(c1cccs1)N(Cc1ccccc1)Cc1ccco1 (centres undefined),3.1,5.8,4.1,-4.9,37.9,25.1,x,x,
CCOC(=O)c1c(NC(=O)COC(=O)c2cc(OC)c(OC)cc2[N+](=O)[O-])sc(C)c1C,-0.6,1.4,6.3,27.2,-13.0,-1.1,x,x,
COc1cc(OC)cc(C(=O)O/N=C(\N)c2cccc(C)c2)c1,-0.7,26.6,78.8*,43.1*,85.7*,52.8*,39.7*,82.8*,TIM10 conf=84.8*
C=CCc1cccc(/C=N/NC(=O)CNc2ccccc2)c1O,3.2,16.3,5.2,26.2,10.7,24.3,x,x,
CCC(NC(=O)c1ccc([N+](=O)[O-])cc1[N+](=O)[O-])c1ccccc1 (centres undefined),-7.2,23.9,-2.5,x,8.9,20.3,x,x,
Cc1[nH]n(-c2ccccc2)c(=O)c1C(C[N+](=O)[O-])c1ccc(F)cc1 (centres undefined),-0.4,30.8,47.5*,108.8*,83.2*,60.3*,40.7*,64.0*,TIM10 conf=12.1
CC(=O)c1c(C)[nH]c(C(=O)N(C)C(c2ccccc2)c2ccccc2)c1C,0.6,6.7,2.7,13.3,6.6,18.0,x,x,
CCN1C=C(C(=O)c2ccccc2)C(=O)CC1,1.1,x,x,x,x,x,x,x,
COc1ccccc1/C=C(\C#N)C(=O)c1cccn1C,-0.8,5.3,22.0,21.6,58.5*,43.2*,29.5,50.1*,
COc1ccccc1-c1ccc(=O)n(CC(=O)NC2CCc3ccccc32)n1 (centres undefined),6.2,-6.7,-12.7,4.1,1.6,19.4,x,x,
CC1CCN(C(=O)c2ccc3c(c2)NC(=O)/C(=C/c2ccccc2)S3)CC1,-1.8,15.5,-7.2,3.6,50.4*,42.3*,0.6,47.5*,
COCCn1c(N)c(N(Cc2ccccc2)C(=O)c2ccc(-c3ccc(Cl)cc3)o2)c(=O)[nH]c1=O,0.7,14.4,4.5,x,18.4,20.8,x,x,
COc1ccc(N2CCN(C3CCCN(C(=O)C4=C(C)OCCO4)C3)CC2)cc1 (centres undefined),2.4,15.7,0.1,11.1,9.4,-1.9,x,x,
Cc1cccc(/C(N)=N/OC(=O)c2ccc3c(c2)OCO3)c1,-0.7,42.1,82.6*,70.4,87.6*,74.6*,65.8*,85.1*,TIM10 conf=-5.8
